Bioassay records deposited in PubChem BioAssay by National Center for Advancing Translational Sciences (NCATS).
This is a sample that favours compounds with a hit; in the whole collection about 18% have one here.
Six1-Eya2 blk = inhibitors of human Six1/Eya2 interaction | Q15475+O00167 | AlphaScreen GST-Six1/His-Eya2 binding, biochemical; stronger effect = lower value | activity change, % (no concentration beside the values) | actives 0.56% (n = 360,000) | AID 651725; in the data active = activity change below about -65%; inconclusive = mostly about -30% to -63%
Target sequence (O00167 whole entry, looked up): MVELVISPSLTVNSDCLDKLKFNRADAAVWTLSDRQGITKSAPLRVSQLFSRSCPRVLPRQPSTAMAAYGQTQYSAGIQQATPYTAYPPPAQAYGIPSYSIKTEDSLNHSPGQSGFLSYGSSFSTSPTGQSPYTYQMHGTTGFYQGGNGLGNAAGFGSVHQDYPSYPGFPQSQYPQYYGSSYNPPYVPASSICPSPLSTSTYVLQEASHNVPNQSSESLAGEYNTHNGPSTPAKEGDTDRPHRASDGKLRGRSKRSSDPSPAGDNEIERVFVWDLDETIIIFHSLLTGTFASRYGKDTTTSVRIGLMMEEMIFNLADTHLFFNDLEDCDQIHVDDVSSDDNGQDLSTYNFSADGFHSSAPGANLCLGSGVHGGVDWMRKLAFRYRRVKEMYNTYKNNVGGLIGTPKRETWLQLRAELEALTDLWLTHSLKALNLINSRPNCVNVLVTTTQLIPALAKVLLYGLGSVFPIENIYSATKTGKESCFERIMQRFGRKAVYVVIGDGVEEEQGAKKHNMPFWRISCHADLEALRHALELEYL
Target sequence (Q15475 whole entry, looked up): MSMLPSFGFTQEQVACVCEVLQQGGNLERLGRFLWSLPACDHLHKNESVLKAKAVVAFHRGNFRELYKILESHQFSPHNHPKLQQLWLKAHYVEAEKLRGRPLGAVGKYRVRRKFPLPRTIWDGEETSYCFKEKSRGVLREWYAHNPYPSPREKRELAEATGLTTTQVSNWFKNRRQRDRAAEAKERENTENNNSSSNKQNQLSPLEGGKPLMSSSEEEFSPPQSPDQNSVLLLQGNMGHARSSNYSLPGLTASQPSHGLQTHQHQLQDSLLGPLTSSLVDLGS
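AlphaScreen with GST-Six1 and His-Eya2 (5X mix: 250 nM and 500 nM), glutathione donor and nickel acceptor beads; buffer 50 mM Tris pH 8.0, 300 mM NaCl, 1 mM TCEP; 1 h at 37 C in the dark.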
IL-1B inflam inh = inflammasome signaling inhibition, IL-1 beta readout; THP-1 LPS/ATP IL-1B secretion, AlphaLISA, 16 h; stronger effect = lower value; activity change, % at 57.5 µM; actives 4.7% (n = 360,000); in the data active = activity change below about -50%; inconclusive = mostly about -30% to -49%
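Secreted IL-1B measured by AlphaLISA bead assay after 16 h compound exposure of THP-1 cells; compounds (final up to 57.5 uM) added 1 h before LPS (250 ng/mL) and ATP (1.25 mM) stimulation; lower signal means less secretion.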
CtBP-E1A blk = blocks the CtBP interaction with E1A; AlphaScreen GST-E1A/His-CtBP binding, 1536-well; stronger effect = lower value; activity change, % (no concentration beside the values); actives 0.49% (n = 340,000); AID 651724; in the data active = activity change below about -65%; inconclusive = mostly about -30% to -63%
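Steps: dispense buffer (Tris pH 8.0, NaCl 300 mM, TCEP 1 mM, BSA, Tween 20); add 5X protein mix (GST-E1A, His-CtBP, 125 nM each); pin 23 nL compound; 2 h at 37 °C, dark; add 5X beads (50 ug/mL); 1 h; read.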
DT40 TDP1 CPT = growth inhibition of DT40 Tdp1-/-;hTDP1 cells with camptothecin (screen for TDP1 inhibitors) | Potency, µM (doses to about 46.2 µM), most hits filed as inhibitors | chicken DT40 Tdp1-/-;hTDP1 cells + 20 nM CPT, ATP luminescence, 48 h | actives 12% (n = 420,000); note: nearly all actives have a fitted effect of over 55% in size
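Cell growth measured by CellTiter-Glo luminescence after a minimum 48 h, 37 C compound exposure with 20 nM CPT in Tdp1-knockout DT40 cells stably expressing hTDP1, seeded 400/well; qHTS titration format.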
TDP1 block = inhibitors of human tyrosyl-DNA phosphodiesterase TDP1; Q9NUW8; recombinant TDP1, AlphaScreen DNA substrate cleavage; Potency, µM (titrated, usually from 130 µM), actives largely listed as inhibitors; actives 0.28% (n = 350,000); note: nearly all actives have a fitted effect of over 40% in size
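Tdp1 1 nM final; 15 min RT w/ cpd; substrate 15 nM, 5 min; beads 10 ug/ml, 10 min; AlphaScreen read. Neg ctrl: no enzyme.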
TDP1 cell noCPT = qHTS for Inhibitors of human tyrosyl-DNA phosphodiesterase 1 (TDP1): qHTS in cells in absence of CPT. AID 686978, 2013. Potency, µM (titrated, usually from 46.2 µM), hits mostly inhibitors. actives 15% (n = 420,000). DT40 Tdp1-/- hTDP1 cells, no CPT, ATP luminescence, 48 h; note: nearly all actives have a fitted effect of over 55% in size
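Chicken DT40 Tdp1-/- cells stably complemented with human TDP1 were seeded at 400 cells/well with DMSO in place of 20 nM camptothecin. After compound pinning, cells grew at least 48 hr at 37 °C; viability read by CellTiter-Glo luminescence.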
Numbers stand for hits; – = inactive; ? = inconclusive; · = no result given; [ ] = remark or other dose. Unless noted, calls come from the whole dose curve; as a rule, active = well fitted curve in the direction sought with a large enough effect; inconclusive = small, poorly fitted or top-dose-only effect, or another doubt; inactive = no such curve, though single readings can be large; an effect the other way counts as inactive or inconclusive.

SMILES	Six1-Eya2 blk	IL-1B inflam inh	CtBP-E1A blk	DT40 TDP1 CPT	TDP1 block	TDP1 cell noCPT
Cc1ccc(-c2nnc(Nc3ccc(CC(N)=O)cc3)c3ccccc23)cc1S(=O)(=O)NCC1CCCO1 (stereo not drawn)	–	?	–	–	·	–
COc1ccc(-c2csc(N(CCCN(C)C)C(=O)c3ccccc3Cl)n2)cc1	?	-72.4	?	?	·	?
CCOC(=O)c1cc(-c2ccc(C)cc2)n(CC(=O)NC2CCCCCC2)c1C	·	·	·	23µM	–	?
CCc1ccc(N=C2NC(=O)/C(=C/c3cc(Br)c(OCC(=O)O)c(OC)c3)S2)cc1	–	–	–	–	–	–
O=C(N/N=C1\CC2CC=CC12)c1ccc(O)cc1 (stereo not drawn)	–	–	–	–	–	–
O=c1c2ccccc2c(C=NCc2ccccn2)c(O)n1-c1ccccc1	–	–	·	–	–	?
Cc1cc(C)cc(NS(=O)(=O)c2ccc3[nH]cc(C(=O)N4CCCCCC4)c(=O)c3c2)c1	·	·	·	–	–	–
CCN(c1ccccc1)S(=O)(=O)c1ccc(Cl)c(C(=O)N2CCCC2)c1	–	–	·	?	–	14.6µM
CCn1c(=NC(=O)CCS(=O)(=O)c2ccccc2)sc2cccc(OC)c21	–	–	–	9.2µM	–	7.31µM
O=C(CC(c1ccccc1)c1ccccc1)N1CCN(c2ccccn2)CC1	–	–	–	?	–	18µM
COc1ccc(C(=O)NNC(=O)c2ccccn2)cc1	–	–	·	–	–	–
CCCCCOc1ccc(OC(=O)c2ccncc2)cc1	–	–	–	12µM	–	13µM
CCCCNC(=O)C1(C)CCCCN1C(=O)c1cncc(Br)c1 (stereo not drawn)	–	–	–	–	·	–
COc1cc(OC)c(NC(=S)Nc2cccc(C(C)=O)c2)cc1Cl	–	–	–	–	–	?
C=CCOC(=O)C1=C[C@@H](c2ccc(Br)cc2)[C@H](CCCO)[C@@H](OCC)O1	–	–	–	?	–	?
CCOc1cc(OCC)cc(C(=O)Nc2cccc(-c3nc4ccccc4[nH]3)c2)c1	·	·	·	10µM	–[12.3 µM]	6.5µM
CCCCOC(=O)CCc1nc2ccccc2[nH]1	–	–	–	–	–	–
Cc1ccc(NS(=O)(=O)c2cc3[nH]c(=O)c(=O)[nH]c3cc2C)cc1N(C)C	·	·	·	–	–	–
CN1CCN(C2=C(Cl)C(=O)N(c3ccc(Cl)c(Cl)c3)C2=O)CC1	–	?	–	29.1µM	–	?
Cc1ccc(-n2cc(CN3CCN(Cc4nccn4C)CC3)c(-c3cccc(C)c3)n2)cc1	–	-57	–	?	–	?
Cc1ccccc1/C=C/c1nc2ccccc2c(=O)n1Cc1ccccc1	–	–	–	–	–	–
CC(C)C[C@H]1CN=C(N(C)C)N1CC1CCCCCC1	–	–	–	13µM	–	21µM
N#Cc1c[nH]n2c(NC3CCCCC3)c(-c3cccc(Cl)c3)nc12	·	·	·	?	–	?
C=CCC(CC=C)(CNC(=O)C(=O)Nc1cccc(C(F)(F)F)c1)c1ccccc1	·	·	·	18µM	–	21µM
Cc1ccc2c(c1)[C@H]1[C@H](CO2)[C@H](c2ccccc2)[C@]2(C)C(=O)N(Cc3ccc(F)cc3)CC(=O)N12	–	?	–	?	–	20.6µM
SMILES	Six1-Eya2 blk	IL-1B inflam inh	CtBP-E1A blk	DT40 TDP1 CPT	TDP1 block	TDP1 cell noCPT
Cc1nc2ccccc2n1CC(=O)NCc1ccccc1	–	–	–	9.2µM	–	11.6µM
CC1CSc2n(-c3cccc(C(F)(F)F)c3)cc(-c3ccccc3)[n+]21 (stereo not drawn)	–	–	–	?	–	16µM
CC(C)N1CCc2c(sc(NC(=O)C3CCCCC3)c2C(N)=O)C1	–	-55	–	?	·	?
Cc1ccc(N(C(C)C(=O)N2CCN(Cc3ccccc3)CC2)S(C)(=O)=O)cc1 (stereo not drawn)	–	–	–	?	·	?
OCC1(CCOc2ccccc2)CCN(Cc2ccccc2OC(F)F)CC1	–	-79	–	–	–	?
COc1ccc2c(c1)CCc1cn3nc(C)cc3nc1-2	–	–	–	–	–	–
CCOc1ccc(CN2CCCC(CO)(Cc3ccccc3F)C2)cc1 (stereo not drawn)	–	-55.7	–	?	·	?
CCn1c(CCC(=O)Nc2nc3c(s2)CCCC3)nc2cc(S(=O)(=O)N(C)C)ccc21	–	–	–	–	–	–
O=C(c1ccccc1Br)N(Cc1ccco1)Cc1ccco1	·	·	·	13µM	–	14.6µM
C/C=C/C1=CC(=O)C[C@H](c2ccc(F)cc2)C1	–	?	–	?	–	?
Cc1cc(C(=O)CCC(=O)N(C)CC(=O)Nc2c(Cl)cccc2Cl)c(C)s1	–	–	–	–	–	11.6µM
Cc1cccc(OCC(=O)Nc2ccc(C(=O)NCc3cccnc3)cc2)c1	·	·	·	·	–	·
COc1ccccc1C(=O)C1CCCN(C(=O)c2ccc(Cl)cc2)C1 (stereo not drawn)	–	–	–	?	·	16.4µM
O=C(NC1CCCCCCC1)c1cc(-c2ccccn2)nc2ccccc12	–	–	–	?	–	18µM
COc1ccc(C(=Cc2ccccc2)C(=O)O)cc1	–	–	–	–	·	–
N#C/C(=C\c1cccc(Br)c1)C(=O)N1CCCCC1	–	?	–	13µM	–	12µM
CCOC(=O)c1cnc2c(cnn2C)c1NCCC(O)C(F)(F)F (stereo not drawn)	–	–	–	?	–	–
Cc1cc(C)n(-c2nc(NC(C)C)nc(NC(C)(C)C)n2)n1	·	·	·	1.3µM	–	0.79µM
Cc1ccc(NC(=O)c2ccc3c(c2)NC(=O)c2ccccc2S3)cc1	·	·	·	3.66µM	–	2.59µM
CCCOc1ccc(C(=O)NNC(=S)NC(=O)c2cccs2)cc1	–	–	–	23.1µM	–	18.4µM
Cc1ccc(-c2noc(-c3ccc(N4CCCCC4)c([N+](=O)[O-])c3)n2)cc1	·	·	·	?	–	21µM
COc1cccc(OC)c1C(=O)Nc1ccc2c(c1)CCCN2S(=O)(=O)c1ccc(C)cc1	–	–	–	?	–	?
